Laboratory results: PubChem BioAssay (EPA / NIEHS)
Records with an inconclusive call do not appear. Calls of active or inactive are those of the source. Rule for the calls: active = hit-call score of the fitted dose curve at least 0.9, where 1 is the maximum; inconclusive = response in the unintended direction; inactive = score below 0.9.

Experiments:
[1] = TOX21_p53_BLA_p2_viability: Viability Assessment in the Tox21 HCT-116 p53 Agonism Beta-lactamase Assay, Phase 2 (AID 2283591);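 note: actives lower the ATP signal meaning cytotoxicity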
Outline: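 HCT-116 p53-bla cells (4000/well) rested 5 h at 37C, then received compounds in DMSO (217-fold dilution) for 16 h at 37C, 5% CO2. After the CCF4 read, CellTiter-Glo was added; ATP luminescence was read after 30 min at room temperature.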

[2] = biological target: Cellular tumor antigen p53 (Homo sapiens) (UniProt P04637); assay: TOX21_p53_BLA_p2_ratio: Tox21 HCT-116 p53 Agonism Beta-lactamase Assay, Ratio, Phase 2 (AID 2283592)
Cellular tumor antigen p53 (Homo sapiens), sequence (P04637 whole entry, looked up): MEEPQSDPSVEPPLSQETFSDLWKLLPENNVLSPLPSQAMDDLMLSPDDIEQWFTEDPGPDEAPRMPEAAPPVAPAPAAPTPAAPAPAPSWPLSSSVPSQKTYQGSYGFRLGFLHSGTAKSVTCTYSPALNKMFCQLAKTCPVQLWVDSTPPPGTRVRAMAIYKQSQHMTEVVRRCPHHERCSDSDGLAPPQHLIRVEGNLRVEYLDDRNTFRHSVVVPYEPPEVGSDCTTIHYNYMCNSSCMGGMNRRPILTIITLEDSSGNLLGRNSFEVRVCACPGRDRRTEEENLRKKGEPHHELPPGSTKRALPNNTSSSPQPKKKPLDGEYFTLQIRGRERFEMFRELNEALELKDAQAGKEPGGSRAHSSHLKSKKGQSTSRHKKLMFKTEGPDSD
Outline: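 First, HCT116 reporter cells settle for 5 h at 37C. Next, DMSO compound solutions are pinned in (217-fold dilution) and left 16 h. Finally, CCF4-AM substrate is loaded 2 h at room temperature and the 460/530 nm ratio read.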

[3] = TOX21_p53_BLA_p3_viability: Viability Assessment in the Tox21 HCT-116 p53 Agonism Beta-lactamase Assay, Phase 3 (AID 2283593);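 note: cells exposed to compound for 16 h before reading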
Outline: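 HCT-116 cells (4000/well) rested 5 h at 37C, then got DMSO compounds by pin tool (217-fold dilution) for 16 h at 37C, 5% CO2. After the bla read, CellTiter-Glo was added and luminescence read at 30 min, room temperature.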

[4] = biological target: Cellular tumor antigen p53 (Homo sapiens) (UniProt P04637); assay: TOX21_p53_BLA_p3_ratio: Tox21 HCT-116 p53 Agonism Beta-lactamase Assay, Ratio, Phase 3 (AID 2283596)
Outline: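 Cells were seeded at 4000/well, rested 5 h at 37C, then dosed with DMSO compound solutions (217-fold dilution) for 16 h. CCF4-AM substrate was loaded for 2 h at room temperature, and the 460/530 nm emission ratio was fitted for gain of signal versus DMSO.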

[5] = TOX21_p53_BLA_p5_viability: Viability Assessment in the Tox21 HCT-116 p53 Agonism Beta-lactamase Assay, Phase 5 (AID 2283600)
Outline: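 Decreased CellTiter-Glo luminescence denotes lost viability. Exposure: 16 h at 37C, 5% CO2, with compounds from DMSO stocks diluted 217-fold in wells of 4000 cells.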

[6] = biological target: Cellular tumor antigen p53 (Homo sapiens) (UniProt P04637); assay: TOX21_p53_BLA_p4_ratio: Tox21 HCT-116 p53 Agonism Beta-lactamase Assay, Ratio, Phase 4 (AID 2283601)
Outline: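 HCT116 cells carrying an inducible beta-lactamase reporter were plated at 4000 cells/well, rested 5 h, then exposed to compounds in DMSO (217-fold dilution) for 16 h at 37C. CCF4-AM substrate was loaded 2 h at room temperature; 460/530 nm emission ratio scored gain-of-signal versus DMSO.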

PGR (gene 5241) = PGR (gene 5241) (UniProt P06401); assay: TOX21_PR_BLA_Followup_Antagonist_ratio: Tox21 HEK293 Progesterone Receptor (PR) Antagonism Beta-lactamase Follow-Up Assay, Ratio (AID 2283934);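 note: PR-UAS-bla HEK293T cells stimulated with 1 nM R5020 agonist for 16 hr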
PGR (gene 5241), sequence (P06401 whole entry, looked up): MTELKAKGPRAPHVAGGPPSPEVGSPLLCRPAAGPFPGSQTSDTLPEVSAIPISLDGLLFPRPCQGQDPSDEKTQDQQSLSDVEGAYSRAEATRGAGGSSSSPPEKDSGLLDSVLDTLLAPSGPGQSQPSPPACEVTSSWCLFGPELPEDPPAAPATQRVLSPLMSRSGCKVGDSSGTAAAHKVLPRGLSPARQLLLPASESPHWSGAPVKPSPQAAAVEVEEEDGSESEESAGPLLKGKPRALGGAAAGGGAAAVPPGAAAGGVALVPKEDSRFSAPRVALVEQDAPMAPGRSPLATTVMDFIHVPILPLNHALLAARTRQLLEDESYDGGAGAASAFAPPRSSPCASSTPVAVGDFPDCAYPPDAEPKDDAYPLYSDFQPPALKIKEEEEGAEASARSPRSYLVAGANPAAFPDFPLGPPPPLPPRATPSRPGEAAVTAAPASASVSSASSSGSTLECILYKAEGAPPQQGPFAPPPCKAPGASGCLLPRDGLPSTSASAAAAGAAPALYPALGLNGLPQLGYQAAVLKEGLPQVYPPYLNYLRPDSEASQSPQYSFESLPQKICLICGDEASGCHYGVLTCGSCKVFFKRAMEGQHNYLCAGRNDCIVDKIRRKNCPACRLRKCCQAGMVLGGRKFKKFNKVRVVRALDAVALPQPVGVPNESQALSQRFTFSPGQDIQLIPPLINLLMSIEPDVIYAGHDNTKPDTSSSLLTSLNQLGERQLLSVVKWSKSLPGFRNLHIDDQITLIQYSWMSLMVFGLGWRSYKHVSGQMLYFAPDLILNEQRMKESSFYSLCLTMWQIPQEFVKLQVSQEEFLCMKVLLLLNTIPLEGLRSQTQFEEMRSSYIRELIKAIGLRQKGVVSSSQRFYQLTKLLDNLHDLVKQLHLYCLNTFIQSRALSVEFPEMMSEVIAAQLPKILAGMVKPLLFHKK
Outline: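 Cells are plated, rested 6 hr, then dosed with test compound in DMSO and challenged with 1 nM promegestone. After 16 hr incubation, substrate loading for 2 h at room temperature precedes fluorescence reading; viability is measured in the same wells.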

[7] = biological target: Cellular tumor antigen p53 (Homo sapiens) (UniProt P04637); assay: TOX21_p53_BLA_p5_ratio: Tox21 HCT-116 p53 Agonism Beta-lactamase Assay, Ratio, Phase 5 (AID 2283599)
Outline: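 HCT-116 cells carrying a p53-inducible beta-lactamase reporter were seeded at 4000 cells/well and dosed after 5 h with compound in DMSO (217-fold dilution). After 16 h at 37C, CCF4-AM substrate was added for 2 h, and the 460/530 nm emission ratio was scored as gain-of-signal versus DMSO.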

[8] = biological target: Thyroid hormone receptor alpha (Rattus norvegicus) + Thyroid hormone receptor beta (Rattus norvegicus) (UniProt P18113+P63059); assay: TOX21_TR_LUC_GH3_Antagonist_Followup: Tox21 GH3 Thyroid Hormone Receptor Antagonism Luciferase Follow-Up Assay (AID 2283942)
Outline: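 In a GH3 luciferase reporter line, test chemicals spanning 92 uM to 5nM final are co-incubated 24 h with 1.0 nM T3. Activity is expressed as relative luminescence units and analysed relative to DMSO.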

THRB (gene 7068) [9] = biological target: THRB (gene 7068) (UniProt P10828); assay: TOX21_TRB_BLA_Antagonist_Followup_ratio: Tox21 Thyroid Hormone Receptor beta Antagonism Beta-lactamase (BLA) Follow-Up Assay, Ratio (AID 2283958)
THRB (gene 7068), sequence (P10828 whole entry, looked up, the tested form may be a part): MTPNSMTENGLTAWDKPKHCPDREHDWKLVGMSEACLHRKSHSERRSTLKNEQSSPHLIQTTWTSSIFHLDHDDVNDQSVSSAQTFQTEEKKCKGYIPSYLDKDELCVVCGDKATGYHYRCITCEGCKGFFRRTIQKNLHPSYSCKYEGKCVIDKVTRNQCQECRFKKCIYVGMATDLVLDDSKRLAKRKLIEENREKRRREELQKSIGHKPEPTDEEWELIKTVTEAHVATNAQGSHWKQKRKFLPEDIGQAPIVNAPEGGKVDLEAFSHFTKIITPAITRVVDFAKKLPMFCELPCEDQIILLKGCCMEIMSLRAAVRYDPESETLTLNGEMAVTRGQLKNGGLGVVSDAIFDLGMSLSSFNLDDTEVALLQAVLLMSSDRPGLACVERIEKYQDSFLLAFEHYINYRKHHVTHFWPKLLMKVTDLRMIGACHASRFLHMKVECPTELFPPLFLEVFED
Outline: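 Cells were plated and allowed to attach for 5 h, then dosed with compounds in DMSO at 11 concentrations for 18 h at 37C. Beta-lactamase reporter activity was measured via CCF4-AM FRET as the 460:530 nm ratio.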

THRB (gene 7068) [10] = biological target: THRB (gene 7068) (UniProt P10828); assay: TOX21_TRB_COA_Antagonist_Followup_ratio: Tox21 Thyroid Hormone Receptor beta Antagonism through Coactivator Recruitment Follow-Up Assay, Ratio (AID 2283967)
Outline: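 Coactivator (SRC-2) recruitment to purified GST-TRβ ligand-binding domain is monitored by terbium-to-fluorescein energy transfer, emission ratio 520:495 nm. DMSO wells define 0% and T3 wells 100% activity.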

[11] = TOX21_TR_RXR_BLA_Antagonist_Followup_viability: Viability Assessment in the Tox21 Thyroid Hormone Receptor beta Retinoid X Receptor alpha (RXRa) Antagonism Beta-lactamase (BLA) Follow-Up Assay (AID 2283979)
Outline: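 RXRa-UAS-bla HEK293T cells seeded 2,500/well in phenol red-free DMEM with 2% charcoal-stripped FBS, attached 5 h, then exposed to compounds at 11 concentrations in triplicate for 16 h at 37C/5% CO2. Viability read by CellTiter-Glo ATP luminescence; bidirectional fit versus DMSO.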

[12] = CCTE_Deisenroth_AIME_96WELL_CTox_Active: Cytotoxicity Assessment (CTOX) in CCTE's 96-well Estrogen Receptor Transactivation Assay with AIME metabolic competence (metabolism positive), Deisenroth Lab (AID 2284028)
Outline: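 Cytotoxicity in VM7Luc4E2 breast cells after 24 h exposure to medium from a 2 h metabolic pre-incubation with induced rat hepatic S9 in alginate microspheres; fluorescent live-cell protease readout, 10-point series 0.002–200 uM, n=4.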

[13] = CCTE_Deisenroth_AIME_96WELL_CTox_Inactive: Cytotoxicity Assessment (CTOX) in CCTE's 96-well Estrogen Receptor Transactivation Assay without AIME metabolic competence (metabolism negative), Deisenroth Lab (AID 2284029)
Outline: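 Metabolism-negative mode: alginate-water lids without rat S9, 2 h pre-incubation of 10-point series (0.002 - 200 uM). Conditioned medium on VM7Luc4E2 cells 24 h; loss of fluorescent live-cell protease signal marks cytotoxicity.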

[14] = TOX21_p53_BLA_p4_viability: Viability Assessment in the Tox21 HCT-116 p53 Agonism Beta-lactamase Assay, Phase 4 (AID 2283597);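 note: hits lower the luminescence signal meaning cytotoxicity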
Outline: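 4000 HCT116 cells per well; 5 h attachment; compounds from DMSO, 217-fold dilution; 16 h at 37C. Then CCF4-AM, 2 h RT, followed by CellTiter-Glo, 30 min RT, luminescence. Decrease = cytotoxicity.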

Measured: AC50

OCC(CO)N[C@H]1C[C@](O)(CO)[C@@H](O)[C@H](O)[C@H]1O
inactive: [1] | [2] | [3] | [4] | [5]

[O]=[Zr]
inactive: [1] | [2] | [3] | [4] | [5]

CC(=O)OCC(=O)[C@@]1(O)CCC2C3CCC4=CC(=O)CC[C@]4(C)C3C(O)C[C@@]21C (stereo partly specified)
inactive: [1] | [2] | [3] | [4] | [5] | [6] | PGR (gene 5241)

CC(=O)OC(C)OC(=O)C(C)c1ccc(-c2ccccc2)c(F)c1 (stereo unspecified)
inactive: [1] | [2] | [3] | [4] | [5] | [6]

C[C@]12CCC(=O)C[C@@H]1CC[C@@H]1[C@@H]2CC[C@]2(C)C=CC[C@@H]12
inactive: [1] | [2] | [3] | [4] | [5] | [6]

NC(=O)[C@@H]1CCCN1C(=O)[C@H](Cc1cnc[nH]1)NC(=O)[C@@H]1CCC(=O)N1
inactive: [1] | [2] | [3] | [4] | [7] | [6]

Cc1ccccc1OCC(O)CO (stereo unspecified)
inactive: [1] | [2] | [3] | [4] | [5] | [6]

CCCCC[C@H](O)/C=C/[C@H]1[C@H](O)CC(=O)[C@@H]1C/C=C\CCCC(=O)O
inactive: [1] | [2] | [3] | [4] | [5] | [6]

CC(C)(O)C#CC(C)(C)O
inactive: [1] | [2] | [3] | [4] | [5]

CC(=O)Nc1ccn(C2COC(COC(=O)c3ccccc3)O2)c(=O)n1 (stereo unspecified)
active: [2] 5.44 µM | [4] 11.7 µM
not listed: [5] | PGR (gene 5241) | [12] | [13] | [14]
inactive: all other assays above

NCCN1CCNC1=O
inactive: [1] | [2] | [3] | [4] | [5] | [6]

CC(=O)N(O)CCCCCNC(=O)CCC(=O)N(O)CCCCCNC(=O)CCC(=O)N(O)CCCCCN
inactive: [1] | [2] | [3] | [4] | [6]

CC(O)[C@@H]1NC(=O)[C@H](Cc2ccccc2)NC(=O)[C@H](C(C)O)NC(=O)[C@H](CCCCN)NC(=O)[C@H](Cc2c[nH]c3ccccc23)NC(=O)[C@H](Cc2ccccc2)NC(=O)[C@H](Cc2ccccc2)NC(=O)[C@H](CC(N)=O)NC(=O)[C@H](CCCCN)NC(=O)[C@@H](NC(=O)CNC(=O)[C@H](C)N)CSSC[C@@H](C(=O)O)NC(=O)[C@H](CO)NC1=O (stereo partly specified)
inactive: [1] | [2] | [3] | [4] | [5] | [6]

O=C(NC1CCN(CCc2c[nH]c3ccccc23)CC1)c1ccccc1
inactive: [1] | [2] | [3] | [4] | [6]

O=C(CCCN1CCN(c2ccccn2)CC1)c1ccc(F)cc1
inactive: [1] | [2] | [3] | [4] | [5] | [6]

CCCCCCC(=O)O[C@H]1CC[C@H]2[C@@H]3CCc4cc(O)ccc4[C@H]3CC[C@]12C
inactive: [1] | [2] | [3] | [4] | [5] | [6]

C1CCN(CN2CCCCC2)CC1
inactive: [1] | [2] | [3] | [4] | [6]

COC1=C(C(=O)O)N2C(=O)[C@@H](NC(=O)[C@H](N)C3=CCC=CC3)[C@H]2SC1
inactive: [1] | [2] | [3] | [4] | [7] | [6]

CC(C)(c1ccccc1)c1ccccc1
inactive: [1] | [2] | [3] | [4] | [7] | [6] | [12] | [13]

CC(=O)O[C@H]1C[C@@H]2CC[C@@H]3[C@H](CC[C@@]4(C)[C@H]3C[C@H]([N+]3(C)CCCCC3)[C@@H]4OC(C)=O)[C@@]2(C)C[C@@H]1N1CCCCC1
inactive: [1] | [2] | [3] | [4] | [5] | [6]

C[C@H](/C=C/[C@H](C)C(C)(C)O)[C@H]1CC[C@H]2/C(=C/C=C3C[C@@H](O)C[C@H](O)C3)CCC[C@]12C
inactive: [1] | [2] | [4] | [5]
active: [3] 30 µM

COc1ccc(C(=O)N2CCN(CC(=O)N3CCOCC3)CC2)cc1
inactive: [1] | [2] | [3] | [4] | [5] | [6]

CCC1C(=O)OCC1Cc1cncn1C (stereo unspecified)
inactive: [1] | [2] | [3] | [4] | [5] | [6]

O=C1C2CC3CC1CC(O)(C3)C2
inactive: [1] | [2] | [3] | [4] | [6]

COc1cc(C(=O)OC(COCCC(C)C)CN2CCOCC2)cc(OC)c1OC (stereo unspecified)
inactive: [1] | [2] | [3] | [14]

C1OCOCO1
inactive: [1] | [2] | [3] | [4] | [5]

CC(=O)CC(C)=O
inactive: [1] | [2] | [3] | [4] | [5]

O=C1CCC(=O)N1CO
inactive: [1] | [2] | [3] | [4] | [7] | [6]

CC(C)CN(C[C@@H](OP(=O)(O)O)[C@H](Cc1ccccc1)NC(=O)O[C@H]1CCOC1)S(=O)(=O)c1ccc(N)cc1
inactive: [1] | [2] | [3] | [14] | [7]

O=P(O)(O)C(Sc1ccc(Cl)cc1)P(=O)(O)O
inactive: [1] | [2] | [3] | [14] | [7] | [5]

O=C1c2ccccc2C(=O)N1CCl
inactive: [1] | [2] | [3] | [14] | [7] | [5] | [6]

C[C@H]1C[C@H]2[C@@H]3CCC4=CC(=O)C=C[C@]4(C)[C@H]3C(=O)C[C@]2(C)[C@@]1(O)C(=O)CO
inactive: [1] | [2] | [3] | [14] | [7]
